Data as given in PubChem BioAssay (NCATS).
Inconclusive results are not listed. Calls of active or inactive are those of the source. Unless noted, calls follow the shape of the dose curve; as a rule, active = well fitted curve in the direction sought with a large enough effect; inconclusive = small, poorly fitted or top-dose-only effect, or another doubt; inactive = no such curve, though single readings can be large; an effect the other way counts as inactive or inconclusive.

What was measured:
[1] = qHTS for Inhibitors of the Functional Ribonucleoprotein Complex (vRNP) of Lassa (LASV) Arenavirus: LASV Primary Screen - GLuc reporter signal (AID 1347082; calls by dose curve; tested in HEK293 reporter line; also: series mostly up to about 57 µM; nearly all actives have a fitted effect of over 60% in size)
[2] = qHTS for Inhibitors of the Functional Ribonucleoprotein Complex (vRNP) of Lassa (LASV) Arenavirus: Viability assay - alamar blue signal for LASV Primary Screen (AID 1347083; calls by dose curve; tested in HEK293 reporter line; also: series mostly up to about 57 µM; nearly all actives have a fitted effect of over 80% in size)
[3] = qHTS for Inhibitors of the Functional Ribonucleoprotein Complex (vRNP) of Lymphocytic Choriomeningitis Arenaviruses (LCMV): Viability assay - alamar blue signal for LCMV Primary Screen (AID 1347085; calls by dose curve; tested in HEK293 reporter line; also: series mostly up to about 57 µM; nearly all actives have a fitted effect of over 80% in size)
[4] = target: Nucleoprotein (Lymphocytic choriomeningitis virus (strain Armstrong)) (UniProt P09992); assay: qHTS for Inhibitors of the Functional Ribonucleoprotein Complex (vRNP) of Lymphocytic Choriomeningitis Arenaviruses (LCMV): LCMV Primary Screen - GLuc reporter signal (AID 1347086; calls by dose curve; also: series mostly up to about 57 µM; nearly all actives have a fitted effect of over 70% in size)
Nucleoprotein (Lymphocytic choriomeningitis virus (strain Armstrong)), sequence (P09992 whole entry, looked up): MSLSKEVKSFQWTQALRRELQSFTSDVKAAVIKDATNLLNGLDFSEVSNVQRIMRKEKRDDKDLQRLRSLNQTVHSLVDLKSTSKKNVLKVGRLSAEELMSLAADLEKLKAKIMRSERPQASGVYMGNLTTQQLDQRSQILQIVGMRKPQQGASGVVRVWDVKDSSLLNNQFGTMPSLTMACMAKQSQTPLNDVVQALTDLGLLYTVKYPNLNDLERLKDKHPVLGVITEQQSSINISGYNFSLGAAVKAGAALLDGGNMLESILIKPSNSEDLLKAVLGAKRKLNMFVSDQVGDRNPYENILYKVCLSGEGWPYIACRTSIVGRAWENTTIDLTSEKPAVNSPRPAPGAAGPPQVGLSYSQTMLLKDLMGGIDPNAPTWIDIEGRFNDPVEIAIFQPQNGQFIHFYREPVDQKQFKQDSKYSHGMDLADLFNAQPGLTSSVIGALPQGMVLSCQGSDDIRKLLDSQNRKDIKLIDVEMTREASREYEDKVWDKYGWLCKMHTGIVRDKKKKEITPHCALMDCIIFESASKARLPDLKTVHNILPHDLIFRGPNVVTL

[5] = qHTS of pediatric cancer cell lines to identify multiple opportunities for drug repurposing: Primary screen for TC32 cells (AID 1347089); also: nearly all actives have a fitted effect of over 60% in size
Procedure, shortened: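 Luminescent CellTiter-Glo read-out of metabolically active TC32 cells after 48 h compound exposure. Primary: MIPE 11-point, 0.78 nM–46 µM; NPC 8-point, 0.59 nM–46 µM. Confirmatory: 11-point dilutions.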

[6] = qHTS of pediatric cancer cell lines to identify multiple opportunities for drug repurposing: Primary screen for DAOY cells (AID 1347090); also: series mostly up to about 46 µM; nearly all actives have a fitted effect of over 55% in size
Procedure, shortened: (§1)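 Viability measured as metabolically active cells via CellTiter-Glo luminescence following 48 hours of compound exposure, 11-point dilutions in confirmatory testing. 500-1,000 cells/well plated 5 hours before dosing; controls were DMSO and 2.3 µM bortezomib.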

[7] = qHTS of pediatric cancer cell lines to identify multiple opportunities for drug repurposing: Primary screen for A673 cells (AID 1347092); also: nearly all actives have a fitted effect of over 45% in size
Procedure, shortened: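 A673 cells (500-1,000 cells/well in growth media) were pre-incubated 5 h at 37 degrees C, then exposed to compounds for 48 h. Viability was read as CellTiter-Glo luminescence; concentration-response curves came directly from the primary screen.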

[8] = qHTS of pediatric cancer cell lines to identify multiple opportunities for drug repurposing: Primary screen for SK-N-MC cells (AID 1347093); also: series mostly up to about 46 µM
Procedure, shortened: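 Metabolically active cells were quantified by ATP-dependent luminescence (CellTiter-Glo, 15 min at room temperature) following 48 h treatment. Cells had been plated at 500-1,000 per well and settled for 5 h beforehand.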

[9] = qHTS of pediatric cancer cell lines to identify multiple opportunities for drug repurposing: Primary screen for SJ-GBM2 cells (AID 1347091)
Procedure, shortened: as §1

Measured: Potency

CCOC(=O)c1cncn1C(C)c1ccccc1 (stereo not drawn)
inactive: [1] | [2] | [3] | [4] | [5] | [6] | [7] | [8]

COc1cc(CC(C)N)cc2c1OCO2 (stereo not drawn)
inactive: [1] | [2] | [3] | [4] | [5] | [6] | [9] | [8]

C[N+](C)(C)CCOC(=O)C(O)(c1ccccc1)c1ccccc1
inactive: [1] | [2] | [3] | [4] | [5] | [6] | [9] | [7] | [8]

CC(Cc1ccccc1)NCCCCl (stereo not drawn)
inactive: [1] | [2] | [3] | [4] | [5] | [6] | [9] | [7] | [8]

CCC(=O)O[C@H]1CC[C@H]2[C@@H]3CCC4=CC(=O)CC[C@]4(C)[C@H]3CC[C@]12C
inactive: [1] | [2] | [3] | [4] | [5] | [6] | [7]

ClC1=C(Cl)C2(Cl)C(CBr)CC1(Cl)C2(Cl)Cl (stereo not drawn)
inactive: [1] | [2] | [3] | [4] | [5] | [6] | [9] | [7] | [8]

CCN(CC)C(C)C(=O)c1ccccc1 (stereo not drawn)
inactive: [1] | [2] | [3] | [4] | [5] | [6] | [7] | [8]

O=C(CCCN1CCC(n2c(=O)[nH]c3ccccc32)CC1)c1ccc(F)cc1
inactive: [1] | [2] | [3] | [4] | [5] | [6] | [7] | [8]

Oc1c(Br)cc(Br)cc1Br
inactive: [1] | [2] | [3] | [4] | [5] | [6] | [9] | [7] | [8]

CC1N=C(N)OC1c1ccccc1 (stereo not drawn)
inactive: [1] | [2] | [3] | [4] | [5] | [6] | [7] | [8]

CCOC(=O)C1(c2ccccc2)CCN(CCc2ccc(N)cc2)CC1
inactive: [1] | [2] | [3] | [4] | [5] | [6] | [7] | [8]

COCC(=O)N(c1c(C)cccc1C)C(C)C(=O)OC (stereo not drawn)
inactive: [1] | [2] | [3] | [4] | [5] | [6] | [9] | [7] | [8]

Cc1cccc(Cc2cnc[nH]2)c1C
inactive: [1] | [2] | [3] | [4] | [5] | [6] | [9] | [7] | [8]

CC(C(O)c1ccccc1)N(C)C/C=C/c1ccccc1 (stereo not drawn)
inactive: [1] | [2] | [3] | [4] | [5] | [6] | [9] | [7] | [8]

CN1CCC(N(Cc2ccccc2)c2ccccc2)CC1
inactive: [1] | [2] | [3] | [4] | [5] | [6] | [7]

NC(=O)OCCCc1ccccc1
inactive: [1] | [2] | [3] | [4] | [5] | [6] | [7] | [8]

CN1C2CCC(C)(C)C1CC(OC(=O)C(O)(c1cccs1)c1cccs1)C2 (stereo not drawn)
inactive: [1] | [2] | [3] | [4] | [5] | [6] | [7] | [8]

ClCc1cccc(Cl)c1
inactive: [1] | [2] | [3] | [4] | [5] | [6] | [7] | [8]

c1ccc2nc(N3CCNCC3)ccc2c1
inactive: [1] | [2] | [3] | [4] | [5] | [6] | [7]

CCOC(C(=O)OCCN(C)C)(c1ccccc1)c1ccccc1
inactive: [1] | [2] | [3] | [4] | [5] | [6] | [7]
